Experimental data reported in the supplement of paper PMC6555819.

Test system: RARa:RXR (NR concentration 270 nM, RXRa partner concentration 90 nM)
Assay: PBM binding z-score (relative to random genomic background probes); higher = stronger binding; sequences stand for … in GC…GCGATTGACAGCGTAGAATGAAGG
Summary of the method: (§1)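 Binding z-scores take random background probes as their reference. They come from custom Agilent 4×180K protein-binding microarrays incubated 1 h with ligand-free nuclear receptor dimers, with antibodies against each partner (one per run) detecting binding. Scanned fluorescence was regression-normalized.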

| Sequence | PBM binding z-score |
| --- | --- |
| ATCGAAAGGTAGACGAGGTGAGTATACACCGTTT | 0.31 |
| CAGCCTAGGTCAGGGCCGGTATAGGAGGAACGTT | 0.69 |
| CAAACTAGGTCAAGAGGTCGAAGTCCGCTTCCCG | 4.93 |
| TAGCCTAGGTCATTGGGGCAGTATAGTACGCATC | 2.52 |
| CGAACTAGGTCATTGACAGGACAGTGAATAGTAA | 2.44 |
| AGATGTAGGTTACATCCGGGTCATTCAGGCTATG | 3.68 |
| CAAACTAGGTCAAAGAGGTCAAAGTCCGTGCGTA | 6.42 |
| CATACAGGGTCAGCTAGGCCAGGGTAGGGACGGC | 3.16 |
| GCTTACGGGTCGAAGGTTATAGCATGAATAGAAT | 3.79 |
| CCTATTGGGCCACGAAAGGTCATTGATTCAGTGA | 5.93 |
| CCCACTGGGCCAAAGGTCATTGATTCCAATGCTC | 6.34 |
| CCGACTGGGGCAAAAGTTACCATACTCAGTACGA | -0.0334 |
| ACTAGCAGGCCAAGTTTGGGTCACTCTAACAAAG | 1.57 |
| CGAACTAAGTCAGAACAGGACAGTGAAGGATGAT | 0.137 |
| ACAGACAGTTGATGAAGGTAACTCAGGCTATCAT | 0.287 |
| ATCTCTAGGTAACCAAGTTCAGTGGATGCCGAAC | 0.454 |
| CAAACTAGGTCACCGGAAGGTCAAGGTCCGCATG | 7.28 |
| CCTTACGGGTCACTGACAGTTTATAGCATTTGGA | 4.35 |
| AGGCAAAGTTCAGGACGAGGTAACGTAAAGCACG | 2.82 |
| CGTCCAAGGCCAGCAGGTCAGTGAAAGCGACGTG | 0.692 |

| Sequence | PBM binding z-score |
| --- | --- |
| ATCTCTAGGTAAGACTCAGTGCAGTGAAGAACGC | 0.223 |
| CCGACTGGGGCATAAGGTTAACATAAGCCAGCCC | 1.51 |
| CCTAGCAGGCCAGGGTCACTCATGCATTTCGCTT | 2.67 |
| CAAACTAGGTCAAGAGGTCATAGTCCGCTTCCCG | 7.42 |
| ATCTCTAGGTAAGAGTCAGTTCAGTGAAGAACGC | 0.349 |
| GGAACGAGGGCGAGTTGATAGCAGAGTTTGATGG | 0.0866 |
| CGTCAATGTTCAAGGTAACGTAACAGAAAGCAGC | -0.00308 |
| CCTACTGGGCCAAGGGCATTGATCAGTCAAAGCA | -0.637 |
| ATATGTCGGTTATCGGGTCATTCAGTTTGCGCAT | 3.02 |
| GCTAGCAGGCCATTTGGGTCACTCAGTGACGGGC | 0.684 |
| CATTACGGGTCAAGGTTATAGCACGGGTGGTACG | 4.69 |
| TCTCGGAGGACACGAAAGGTCATAGCTCGACATC | 5.39 |
| CCGGACAGGTGAAAGGTAACTCAGTCTGGTACGC | 1.91 |
| CCAGACAGGTGAGAAGGTAACTTAGCCTCGATTA | 0.0746 |
| TCGAGTAGGTTAGTCGGGGCATTCAACCAACATA | 0.545 |
| CCTTGCAGGCCAATCTGGGTCACTCAAGGCTTGA | 1.59 |
| CTCGAAAGGTCGGTTGAGGTGAGTACACGGATAA | 2.11 |
| CCTGCTAGGTCGATGGTCAGCTAAAGCAGCTCGC | -0.143 |
| CCTCGGAGGACAGAAGGTCAGGGCTGTCCGCTTT | 2.13 |
| CCTACTGGGCCAAGGTCAATGATCAGTCAAAGCA | 2.81 |

Test system: RARa homodimer (NR concentration 270 nM)
Assay: as above
Summary of the method: as §1

| Sequence | PBM binding z-score |
| --- | --- |
| ATCGAAAGGTAGACGAGGTGAGTATACACCGTTT | 0.224 |
| CAGCCTAGGTCAGGGCCGGTATAGGAGGAACGTT | -0.753 |
| CAAACTAGGTCAAGAGGTCGAAGTCCGCTTCCCG | 1.54 |
| TAGCCTAGGTCATTGGGGCAGTATAGTACGCATC | 0.554 |
| CGAACTAGGTCATTGACAGGACAGTGAATAGTAA | 0.499 |
| AGATGTAGGTTACATCCGGGTCATTCAGGCTATG | -0.0966 |
| CAAACTAGGTCAAAGAGGTCAAAGTCCGTGCGTA | 2.57 |
| CATACAGGGTCAGCTAGGCCAGGGTAGGGACGGC | 0.91 |
| GCTTACGGGTCGAAGGTTATAGCATGAATAGAAT | -0.0107 |
| CCTATTGGGCCACGAAAGGTCATTGATTCAGTGA | 2.11 |
| CCCACTGGGCCAAAGGTCATTGATTCCAATGCTC | 1.99 |
| CCGACTGGGGCAAAAGTTACCATACTCAGTACGA | -0.135 |
| ACTAGCAGGCCAAGTTTGGGTCACTCTAACAAAG | -0.645 |
| CGAACTAAGTCAGAACAGGACAGTGAAGGATGAT | 0.452 |
| ACAGACAGTTGATGAAGGTAACTCAGGCTATCAT | 0.632 |
| ATCTCTAGGTAACCAAGTTCAGTGGATGCCGAAC | 0.529 |
| CAAACTAGGTCACCGGAAGGTCAAGGTCCGCATG | 2.79 |
| CCTTACGGGTCACTGACAGTTTATAGCATTTGGA | 1 |
| AGGCAAAGTTCAGGACGAGGTAACGTAAAGCACG | 1.16 |
| CGTCCAAGGCCAGCAGGTCAGTGAAAGCGACGTG | -1.23 |

| Sequence | PBM binding z-score |
| --- | --- |
| ATCTCTAGGTAAGACTCAGTGCAGTGAAGAACGC | 0.328 |
| CCGACTGGGGCATAAGGTTAACATAAGCCAGCCC | -0.431 |
| CCTAGCAGGCCAGGGTCACTCATGCATTTCGCTT | -0.129 |
| CAAACTAGGTCAAGAGGTCATAGTCCGCTTCCCG | 2.36 |
| ATCTCTAGGTAAGAGTCAGTTCAGTGAAGAACGC | 1.11 |
| GGAACGAGGGCGAGTTGATAGCAGAGTTTGATGG | -0.148 |
| CGTCAATGTTCAAGGTAACGTAACAGAAAGCAGC | 0.0887 |
| CCTACTGGGCCAAGGGCATTGATCAGTCAAAGCA | -1.18 |
| ATATGTCGGTTATCGGGTCATTCAGTTTGCGCAT | 0.924 |
| GCTAGCAGGCCATTTGGGTCACTCAGTGACGGGC | -0.725 |
| CATTACGGGTCAAGGTTATAGCACGGGTGGTACG | 1.58 |
| TCTCGGAGGACACGAAAGGTCATAGCTCGACATC | 1.62 |
| CCGGACAGGTGAAAGGTAACTCAGTCTGGTACGC | -0.413 |
| CCAGACAGGTGAGAAGGTAACTTAGCCTCGATTA | 0.973 |
| TCGAGTAGGTTAGTCGGGGCATTCAACCAACATA | 0.0845 |
| CCTTGCAGGCCAATCTGGGTCACTCAAGGCTTGA | -0.229 |
| CTCGAAAGGTCGGTTGAGGTGAGTACACGGATAA | -0.296 |
| CCTGCTAGGTCGATGGTCAGCTAAAGCAGCTCGC | -0.87 |
| CCTCGGAGGACAGAAGGTCAGGGCTGTCCGCTTT | 0.0268 |
| CCTACTGGGCCAAGGTCAATGATCAGTCAAAGCA | 0.147 |
